# Bioassay records: PubChem BioAssay, National Center for Advancing Translational Sciences (NCATS)
# VDR inh: Inhibitors of the vitamin D receptor (VDR): qHTS. Vitamin D3 receptor (Homo sapiens), P11473. Potency, µM, without a hit: max response, negative = inhibition, actives largely listed as inhibitors. 400,000 compounds, 0.93% hits. VDR-SRC2-3 peptide fluorescence polarization, 2 h; further: potency means the concentration at half of the fitted maximal effect; on the % scale 0 is the no-effect control and ±100 the full control effect
#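 Reagent solutions, kept cold and dark, are dispensed first; compounds are then pinned in at 23 nl, plates briefly spun, and incubated 2 h at ambient temperature. Inhibition of VDR–SRC2-3 peptide binding is read by fluorescence polarization.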
# PTAP TSG101 blk: qHTS Assay for Iinhibitors of HIV-1 Budding by Blocking the Interaction of PTAP/TSG101; Tumor susceptibility gene 101 protein (Homo sapiens), Q99816; Fluorescence polarization, FITC-PTAP peptide / Tsg101 binding; Potency, µM (highest dose often 115 µM), without a hit: top-dose activity change, negative = inhibition, hits mostly inhibitors; 340,000 tested, under 10 active; AID 493005, 2010; active means well fitted inhibition curve with a large enough effect in the main read-out, with a control signal flat, not every such curve was filed as active; inconclusive means small, poorly fitted or top-dose-only effect, or effect the other way, or a change in a side signal; inactive means no such curve, though single readings can be large or run the other way; further: potency means the concentration at half of the fitted maximal effect; % of control where 0% means no effect
#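 Fluorescence anisotropy tracks displacement of a FITC-tagged PTAP peptide (50 nM) from the Tsg101 binding domain (10 uM), following a 20 min room-temperature incubation at pH 7.5.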
# PLK1 PBD inh: qHTS for Inhibitors of PLK1-PDB (polo-like kinase 1 - polo-box domain): Primary Screen | Serine/threonine-protein kinase PLK1 (Homo sapiens), P53350 | Plk1 PBD binding of FITC phosphopeptide, fluorescence polarization | Potency, µM, inactives show max response, negative = inhibition, usual class: inhibitors | 360,000 compounds, 2.8% hits | AID 720504, 2013; further: potency means the concentration at half of the fitted maximal effect; series mostly up to about 57 µM; on the % scale 0 is the no-effect control and ±100 the full control effect; nearly all actives have a fitted effect of over 65% in size
# uPA surface inh: qHTS for Inhibitors of Cell Surface uPA Generation | cell surface uPA generation assay, qHTS | Potency, µM (highest dose often 38.3 µM), without a hit: at the top dose activity change, negative = inhibition, most hits filed as inhibitors | 330,000 compounds, 0.31% hits | AID 540303, 2011; active means well fitted inhibition curve with a large enough effect; inconclusive means small, poorly fitted or top-dose-only effect; inactive means no such curve, though single readings can be large or run the other way; tested in mouse RAW 264.7 cells; further: potency means the concentration at half of the fitted maximal effect; on the % scale 0 is the no-effect control and ±100 the full control effect; nearly all actives have a fitted effect of over 55% in size
# TSHR antag: Antagonists of the Thyroid Stimulating Hormone Receptor: HTS campaign | Thyrotropin receptor (Homo sapiens), P16473 | TSHR-expressing cells, TSH-stimulated cAMP HTRF, 2 h; hits give low values | activity change, negative = inhibition, % at 11.5 µM | 330,000 compounds, 0.2% hits | AID 504810, 2011;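 active means activity change below a set negative limit, meaning inhibition stronger than a set level, cut at about -70% in these data; inconclusive means activity change between two set negative limits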; further: on the % scale 0 is the no-effect control and ±100 the full control effect
# Target sequence (P16473 whole entry, looked up): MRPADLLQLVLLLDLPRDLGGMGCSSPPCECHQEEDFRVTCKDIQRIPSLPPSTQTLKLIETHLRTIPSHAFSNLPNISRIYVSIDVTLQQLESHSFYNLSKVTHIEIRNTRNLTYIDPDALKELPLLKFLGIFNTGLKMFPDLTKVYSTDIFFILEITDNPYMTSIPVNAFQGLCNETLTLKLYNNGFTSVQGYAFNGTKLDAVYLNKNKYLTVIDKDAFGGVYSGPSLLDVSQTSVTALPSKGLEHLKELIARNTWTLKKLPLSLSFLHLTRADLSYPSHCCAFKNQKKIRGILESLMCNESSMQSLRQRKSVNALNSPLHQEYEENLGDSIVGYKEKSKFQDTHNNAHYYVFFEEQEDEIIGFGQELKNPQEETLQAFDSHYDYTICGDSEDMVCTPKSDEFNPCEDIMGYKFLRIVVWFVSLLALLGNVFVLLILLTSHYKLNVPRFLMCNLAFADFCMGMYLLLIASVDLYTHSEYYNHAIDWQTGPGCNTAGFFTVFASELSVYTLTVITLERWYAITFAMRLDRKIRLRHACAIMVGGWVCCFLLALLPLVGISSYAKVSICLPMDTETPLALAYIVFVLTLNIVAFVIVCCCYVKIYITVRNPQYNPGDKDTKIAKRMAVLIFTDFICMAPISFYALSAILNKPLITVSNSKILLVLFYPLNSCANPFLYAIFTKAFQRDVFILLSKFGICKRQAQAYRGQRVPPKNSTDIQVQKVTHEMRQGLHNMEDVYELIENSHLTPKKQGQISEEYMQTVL
#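 Competitive HTRF cAMP read-out (cryptate anti-cAMP antibody, cAMP-d2; 30 min, room temperature) in freshly harvested TSHR cells. Compounds added before TSH at EC80 (4nM final), followed by 2 hours' incubation at 37 deg C.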
# * hit, by the source's call; ? = inconclusive; . = no result shown; ! = not confirmed by another sample. Most compounds without a hit are left out; they make up all but 3.1% or so of the library. Unless noted, the call rests on the fitted dose curve; in most records, active means well fitted curve in the direction sought with a large enough effect; inconclusive means small, poorly fitted or top-dose-only effect, or another doubt; inactive means no such curve, though single readings can be large; an effect the other way counts as inactive or inconclusive.
SMILES,VDR inh,PTAP TSG101 blk,PLK1 PBD inh,uPA surface inh,TSHR antag
O=C(Nc1sc2c(c1C(=O)O)CCCCC2)c1ccccc1,?,-5.6%,18.9µM*,-18.4%,-35.0
O=C(CCN1C(=O)/C(=C/c2ccc(F)cc2)SC1=S)NC1C=CS(=O)(=O)C1 (stereo not drawn),-19.0%,-6.7%,6.4%,5.1%,11.1
CCSC1=NSC2=NC(=O)/C(=C\c3coc4ccccc4c3=O)C(=N)N12,79.4µM*,?,16.8µM*,2.4%,-90.6*
O=C(Nc1ccc2c(c1)CCC2)c1cc(S(=O)(=O)Nc2ccc(F)cc2)c(Cl)cc1Cl,1.9%,-2.2%,-11.3%,0.8%,-76.0*
Cc1cccc(N2C(=O)CS(=O)(=O)C23C(=O)N(Cc2c(F)cccc2Cl)c2ccccc23)c1 (stereo not drawn),5.2%,.,.,.,.
O=C(CN1C(=O)/C(=C\c2ccco2)SC1=S)Nc1ccc(O)cc1C(=O)O,-12.8%,-5.0%,16.8µM*,13.7%,-1.1
COC(=O)c1ccc(CN(Cc2ccc(OC)c(OC)c2)S(=O)(=O)c2cc(C(=O)Nc3cccc(C)c3)ccc2F)cc1,21.9%,.,.,.,.
O=C(NCc1ccccn1)/C(=N/O)c1ccccc1,-17.3%,-0.3%,3.36µM*,-4.2%,-8.6
Clc1cccc(CSc2nc3ccncc3[nH]2)c1,0.7%,-1.8%,-18.4%,4.47µM*,-16.5
CCCOc1ccc2c3c(c(=O)oc2c1)CCCC3,-6.2%,-0.3%,7.52µM*,2.4%,-1.2
CCOC(=O)N(C)C[C@H]1OCc2cnnn2CCCC(=O)N([C@@H](C)CO)C[C@@H]1C,.,.,-4.4%,.,.
COc1ccc(Cl)cc1NC(=O)CN(c1cc(C)cc(C)c1)S(=O)(=O)c1c(C)n[nH]c1C,-14.8%,.,.,.,.
N#C/C(=C\c1cccs1)C(=O)NCc1ccccc1,44.7µM*,-2.6%,3.36µM*,5.5%,-5.5
O=C(O)c1cc(=O)c2cc(Cl)ccc2[nH]1,10.8%,.,.,.,.
CC(C)CCNC(=O)C(c1ccc(O)cc1)N(Cc1ccco1)C(=O)CCC(=O)Nc1nccs1 (stereo not drawn),-0.1%,-1.8%,-4.2%,3.2%,7.4
COc1cccc2c1C(=O)C=C(C)C2=O,39.8µM*,-3.3%,-7.1%,-18.1%,-0.2
CCN(CC)c1ccc(NC(=O)CCS(=O)(=O)c2ccc(Br)cc2)c(C)c1,6.8%,-1.4%,26.7µM*,3.3%,-7.7
O=C(NC(=S)Nc1ccc(NC(=O)c2cccs2)cc1)c1ccco1,?,-1.0%,18.9µM*,-0.3%,7.8
NC(=O)C1C2C=CC(C2)C1c1ccccc1 (stereo not drawn),0.8%,-4.1%,-3.9%,-0.7%,.
COc1cc(/C=C/C(=O)OCC(=O)N(CC(C)C)c2c(N)n(Cc3ccccc3)c(=O)[nH]c2=O)ccc1O,-5.6%,-3.4%,-0.6%,-1.3%,.
Cn1c(=O)c2cc(NC(=S)NC3CCCCC3)ccc2n1Cc1cccc(C(F)(F)F)c1,.,.,-7.3%,.,.
CCCCC/C=C\C/C=C\C/C=C\C/C=C\CCCC(=O)O[C@H](COCCCCCCCCCCCCCCCC)COP(=O)([O-])OCC[N+](C)(C)C,1.9%,.,.,.,.
CCn1nc(C)cc1C(=O)Sc1ccc(Cl)cc1Cl,79.4µM*,-3.1%,18.9µM*,1.0%,-8.7
Cc1ccccc1NC(=S)c1ccc2ccccc2n1,7.8%,1.7%,2.67µM*,?,-25.3
O=C(COC(=O)c1ccc2ncsc2c1)NC(=O)C1CCCCC1,-8.0%,.,.,.,.
SMILES,VDR inh,PTAP TSG101 blk,PLK1 PBD inh,uPA surface inh,TSHR antag
CC(=O)c1ccccc1C(=O)N1CCCC(CNC(=O)c2ccccc2Cl)C1 (stereo not drawn),?,-2.1%,26.7µM*,9.0%,-0.1
Cc1ccc(C(=O)N2CCN(c3cccc(Cl)c3)CC2)cc1-n1c(C)nc2cccnc21,12.3%,.,.,.,.
CCN(C(=O)COC(=O)c1cc2c(s1)CCCC2)c1c(N)n(Cc2ccccc2)c(=O)[nH]c1=O,-11.4%,3.5%,?,-2.2%,.
CC(C)C(=O)NC(NC1CCS(=O)(=O)C1)C(Cl)(Cl)Cl (stereo not drawn),-9.1%,2.5%,-0.7%,2.0%,-1.9
CC(C)=C1C2CCC1C(C(=O)Nc1sc(C)c(-c3ccc(C(C)C)cc3)c1C(N)=O)C2C(=O)O (stereo not drawn),-13.0%,-0.7%,29.9µM*,-10.1%,3.6
S=C1NCN(Cc2ccco2)CN1,-5.8%,-9.6%,-5.9%,8.1%,0.2
COc1ccccc1-c1cc(C(=O)NCCc2ccccc2)no1,-14.4%,0.9%,26.7µM*,-10.0%,-21.4
Cc1cccc(NC(=O)CSc2nnc(-c3ccco3)c(-c3ccco3)n2)c1C,?,-5.5%,15µM*,-6.4%,-8.4
COc1ccccc1N1CCN(C(=O)c2ccc3nc(-c4ccco4)c(-c4ccco4)nc3c2)CC1,2.3%,-7.1%,-3.2%,-3.4%,-21.3
CNS(=O)(=O)c1cc(C(=O)O)ccc1OC,?,-0.2%,26.7µM*,-2.3%,-10.5
CCOc1ccc2nc(NC(=O)c3cccc(N4C(=O)CCC4=O)c3)sc2c1,.,.,-15.8%,.,.
Cc1ccc(Nc2nnc(SCC(=O)Nc3ncc(S(=O)(=O)c4ccc([N+](=O)[O-])cc4)s3)s2)cc1,-5.9%,-3.2%,-6.5%,1.8%,15.7
COCCCN1CC23C=CC(O2)C(C(=O)O)C3C1=O (stereo not drawn),?,-2.3%,26.7µM*,-2.6%,15.0
O=C(CCc1c[nH]c2ccccc12)N1CCN(c2ccc(O)cc2)CC1,-7.5%,0.4%,26.7µM*,-12.8%,-7.4
CCOC(=O)c1c(C)oc2c1c(C(c1ccccc1)N1CCOCC1)c(O)c1ccccc12 (stereo not drawn),-14.5%,-0.8%,-23.2%,.,-0.7
NC(=S)NNC(=O)[C@@H]1CCCC[C@@H]1C(=O)O,-16.3%,-3.4%,21.2µM*,-0.3%,8.1
NC(=O)C1CCCN(CCc2ccccc2)C1 (stereo not drawn),10.1%,-5.7%,-4.2%,-4.3%,2.9
CN(C)c1ccc(-c2cncnc2-n2ccnc2)cc1,44.7µM*,.,.,.,.
O=C(NCCC1=CCCCC1)c1ccc2c(c1)N(Cc1cccc(Cl)c1)C(=O)c1ccccc1S2(=O)=O,6.2%,.,.,.,.
COc1ccccc1NC(=O)c1c(C)cc(C)nc1SCC(=O)c1ccc(Cl)cc1,11.8%,.,.,.,.
CN(C)c1cccc(NC(=O)C2(C)Cc3c(-c4cccnc4)ccnc3O2)c1 (stereo not drawn),.,.,-6.0%,.,.
Cc1cc(/C=N/NC(=O)c2ccc(O)cc2)c(C)n1C1CC1,-18.7%,-9.2%,18.9µM*,0.1%,0.1
CC(=O)N(c1ccccc1C)C1CCCC1,-11.7%,-1.4%,2.6%,1.2%,-0.4
